We go through nine compounds from PubChem BioAssay (NCATS).

Experiment [1] in a line: qHTS Assay for Identifying Gametocytocidal Compounds (AID 743244).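 Further: on the % scale 0 is the no-effect control and ±100 the full control effect; actives lower the fluorescent signal which means gametocytes are killed.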 As to conditions: P. falciparum 3D7 stage III-V gametocytes, alamarBlue, 72 h; max response: stronger effect = lower value. Put shortly:
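3D7 gametocytes, stages III–V, 20,000/well; cpd 72 h, 37 °C/5% CO2; + alamarBlue 24 h; fluor. Ex 525/Em 598.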
(In general: qHTS replaces the single test concentration by a dilution series.)

Experiment [2] can be described thus: qHTS assay for measurement of the activity of small molecule inhibitors on Zika virus induced Caspase-3 activity in human iPSC derived neural progenitor cells (hNPCs) (AID 1224857). Further: % of control where 0% means no effect; nearly all actives have a fitted effect of over 65% in size. The method in brief: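 Cells were plated at 350 per well and grown 16 to 20 hours. Compound pretreatment lasted one hour, after which ZIKV (2 FFU/cell) was added for 6 hours. Percent inhibition was normalized between uninfected and infected controls.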

Experiment [3] can be described thus: qHTS assay for measurement of the activity of small molecule inhibitors on Zika virus induced Caspase-3 activity in human astrocytoma cells (AID 1224859).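 Further: plate controls were ZIKV-infected untreated cells for no effect and uninfected cells for full effect.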 Put shortly: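 Percent inhibition of virus-induced caspase-3/7 signal is calculated against uninfected and ZIKV-infected control cells. Cells are SNB-19, infected at 2 FFU/cell for 6 h after 1 h compound exposure.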

A short description of experiment [4]: qHTS assay to identify small molecule inhibitors of chordoma cells - UCH-1 (AID 1259355). Further: on the % scale 0 is the no-effect control and ±100 the full control effect; nearly all actives have a fitted effect of over 55% in size. Put shortly: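 Luminescent ATP read-out (CellTiter-Glo, 30min at room temperature) measured viability of UCH-1 cells exposed for 48hr to test drugs at 15 concentrations, co-dosed with a five-agent combination of auranofin, camptothecin, doxorubicin, rubitecan and topotecan.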

The nature of experiment [5]: qHTS assay to identify small molecule inhibitors of chordoma cells - UCH-2 (AID 1259356). Further: on the % scale 0 is the no-effect control and ±100 the full control effect.
Experiment [6] can be described thus: qHTS profiling for inhibitors of Plasmodium falciparum (3D7) proliferation (AID 743322; call rule not given here;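 further: infected erythrocytes exposed to compound for 72 h before lysis; 100% = DMSO vehicle wells and 0% = 0.29 µM artemisinin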). As to conditions: P. falciparum 3D7 proliferation; at 28.7 µM (top of the series) unless noted. Put shortly:
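Erythrocytes infected with P. falciparum (0.3% parasitemia, 2.5% hematocrit) incubated with compounds 72 h at 37 C, 5% CO2. Lysis with saponin/Triton buffer containing SYBR Green I, overnight at room temperature in the dark; DNA fluorescence (485/535 nm) normalised to 0.29 uM artemisinin and DMSO.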

The nature of experiment [7]: qHTS profiling for inhibitors of Plasmodium falciparum (DD2) proliferation (AID 743323; call rule not given here). As to conditions: lower = more inhibition; at 28.7 µM (top of the series) unless noted. Put shortly: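 1536-well qHTS; infected RBCs 0.3% parasitemia/2.5% Hct final; cpd 72 h 37 C 5% CO2; lysis buffer + SYBR Green I, o/n RT dark; FI 485/535; norm. to 0.29 uM artemisinin and DMSO, plate-stack corrected.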

Experiment [8] in a line: Identifying Small Molecule Inhibitors of Pancreatic Cancer Stem Cells (SN12C, Adherent) (AID 1259358).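 Further: cell survival measured after 48 h of compound exposure.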 The method in brief: (§1)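 Viability is scored by CellTiter-Glo luminescence 48 h after dosing, expressed as percent activity against vehicle and no-cell references. Spheroid formats rely on cells cultured 14 days in stem cell media beforehand.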
Experiment [9] can be described thus: Identifying Small Molecule Inhibitors of Pancreatic Cancer Stem Cells (A278, Adherent) (AID 1259361).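 Further: viability read after 48 h compound exposure; 100% = DMSO-treated cells and 0% = cell-free media-only wells; nearly all actives have a fitted effect of over 35% in size.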 Put shortly: as §1
Experiment [10] in a line: Identifying Small Molecule Inhibitors of Pancreatic Cancer Stem Cells (SN12C, Spheroid) (AID 1259360).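 Further: 100% = DMSO-treated cells and 0% = wells without cells.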 Put shortly: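 Pre-formed 14-day tumor spheroids or adherent cells dosed and incubated 48 h, 37C, 5% CO2. Viability assessed by CellTiter-Glo.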
The nature of experiment [11]: Identifying Small Molecule Inhibitors of Pancreatic Cancer Stem Cells (Panc1, Adherent) (AID 1259362).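 Further: compound exposure lasted 48 h before the viability read; plate controls were DMSO-treated cells for no effect and cell-free media wells for full effect.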 As to conditions: Potency: viability. The method in brief:
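After a 4 h attachment period, compounds were pinned into wells and cultures held 48 h under standard incubator conditions. Viability was then measured as CellTiter-Glo luminescence following 10 min at room temperature.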

The nature of experiment [12]: qHTS assay for cell viability of HEK293 cells (AID 743288). Further: on the % scale 0 is the no-effect control and ±100 the full control effect; nearly all actives have a fitted effect of over 50% in size. Particulars: ATP luminescence (CellTiter-Glo), 18 h, stronger effect = lower value. Put shortly:
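Luminescent ATP quantitation served as the viability read-out. Cells (parental HEK293, 2,000/well) received compounds after at least 5 h at 37 C and were exposed for 18 h before a 30 min room-temperature reagent step.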

Experiment [13] in a line: qHTS assay for cell viability of the p53RE-bla HCT-116 cell line (AID 743292). Further: on the % scale 0 is the no-effect control and ±100 the full control effect; nearly all actives have a fitted effect of over 55% in size. The method in brief:
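Compound-exposed HCT-116 (p53RE-bla) cells, 4,000 per well, were kept 16 h at 37 C following a 5 h preincubation. Cell number was estimated from total ATP by CellTiter-Glo luminescence read after 30 min at room temperature.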

Experiment [14] can be described thus: P-glycoprotein substrates identified in KB-3-1 adenocarcinoma cell line, qHTS therapeutic library screen (AID 1346986). Further: nearly all actives have a fitted effect of over 60% in size. As to conditions: KB-3-1 parental cells viability, CellTiter-Glo, 72 h; at 44.5 µM (top of the series) unless noted. Put shortly:
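Resistance attributable to P-gp was assessed by comparing AC50 in KB-8-5-11 with parental KB-3-1 and by tariquidar reversal. Cells were exposed 72 h and viability read by CellTiter-Glo.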

Several values for one entry are separate records, joined by “and”; a condition that tells them apart may be missing. Identical values can stand only once. Results filed as inconclusive are left out. Activity calls are given as the source filed them. Unless noted, the call rests on the fitted dose curve; in most records, active means well fitted curve in the direction sought with a large enough effect; inconclusive means small, poorly fitted or top-dose-only effect, or another doubt; inactive means no such curve, though single readings can be large; an effect the other way counts as inactive or inconclusive.

As for `CCOC(CN1CCN(CC(C)C(=O)c2ccccc2)CC1)c1ccccc1` (stereo not given), the max response in experiment [1] is 18.2% (inactive). Also, the call in experiment [2], in [3] and in experiment [5] was inactive. In addition, in experiment [4], the Potency entry is “inactive”.
Turning to `CC[C@@]1(c2ccccc2)NC(=O)N(C)C1=O`, the max response in [1] is 7.9% (inactive). The compound was called inactive in experiment [2], in [3] and in experiment [5]. Further, the Potency result in experiment [4] was “inactive”.
Consider `O=c1[nH]c(=O)c2[nH]c(=O)[nH]c2[nH]1`, for which the max response in experiment [1] was 19.7% (inactive) and 9.73% (inactive). Moreover, the activity change, negative = inhibition is -8.73% [at 9.06 µM] (inactive) in experiment [2] and -0.8% [at 9.06 µM] (inactive) in [3]. Moreover, the Potency result in experiment [4] is “inactive”. For the same compound, the compound was classed as inactive in experiment [5].
Regarding `CC(=O)Nc1ccc(/C=N/NC(N)=S)cc1`, the max response in [1] is -6.31% (inactive) and 5.4% (inactive). For the same compound, the outcome in [2], in [3] and in [5] was inactive. For the same compound, the Potency entry in experiment [4] was “inactive”.
On to `NC(=O)c1ncn([C@@H]2O[C@H](CO)[C@@H](O)[C@H]2O)c1N`, for which, in [1], the max response is -0.312% (inactive) and 4.68% (inactive). For the same compound, the remaining parasite growth % (stronger effect = lower value) in [6] came out at 104%. In experiment [7], the activity, percent of control turned out to be 121%. In addition, the compound was classed as inactive in experiment [2], in experiment [3], in [5] and in experiment [8]. In addition, in experiment [4], the Potency result was “inactive”. In [9], the IC50 (viability decrease) entry is “inactive”.
Regarding `CC(=O)NC(Cc1ccccc1)C(=O)O` (stereo not given), in [1], the max response was -1.78% (inactive). Also, the compound was classed as inactive in [2], in [3] and in experiment [5]. The Potency result in experiment [4] was “inactive”.
On to `O=C(O)CN1C(=O)c2cccc3cccc(c23)C1=O`, for which the max response in experiment [1] is 0.25% (inactive). The result in experiment [2], in experiment [3] and in [5] was inactive. The Potency entry in experiment [4] was “inactive”.
For the compound `Oc1cn2c(n1)Nc1ccc(Cl)c(Cl)c1C2`, in experiment [1], the max response is 2.25% (inactive) and 14.5% (inactive). Also, the compound was classed as inactive in experiment [2], in [3], in experiment [5], in experiment [8] and in experiment [10]. In addition, the Potency entry in [4] and in experiment [11] was “inactive” each time. In addition, in experiment [9], the IC50 (viability decrease) result was “inactive”.
As to `CNC(=O)Oc1ccc2c(c1)[C@]1(C)CCN(C)[C@@H]1N2C`, the max response in experiment [12] is -7.46% (inactive). The Potency result in experiment [13] and in experiment [4] was “inactive” in each case. The compound was classed as inactive in experiment [2], in experiment [3], in experiment [5] and in [14].
